Experimental data reported in PubChem BioAssay (NCATS).
Results filed as inconclusive are left out. Calls of active or inactive are those of the source. Calls follow the shape of the dose curve; as a rule, active = well fitted inhibition curve with a large enough effect; inconclusive = small, poorly fitted or top-dose-only effect; inactive = flat fitted curve, though single readings scatter.

Key:
Assay in all cases: qHTS profiling for inhibitors of Plasmodium falciparum proliferation (AID 504749); also: nearly all actives have a fitted effect of over 60% in size
Settings in all cases: P. falciparum in erythrocytes, SYBR Green DNA, 72 h; series mostly up to 28.7 µM
[1] = tested on: CP247
Method in brief: (§1)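 Each compound contacts P. falciparum-infected red blood cells for 72 h at 37 C; lysis buffer (Tris, EDTA, saponin, Triton X, SYBR Green I) is added and fluorescence measured next morning; values normalized to controls.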

[2] = tested on: CP250
Method in brief: as §1

[3] = tested on: CP260
Method in brief: as §1

[4] = tested on: CP266
Method in brief: as §1

[5] = tested on: CP286
Method in brief: as §1

[6] = tested on: CP315
Method in brief: as §1

[7] = tested on: CP329
Method in brief: as §1

[8] = tested on: CP262
Method in brief: as §1

[9] = tested on: CP265
Method in brief: as §1

[10] = tested on: CP297
Method in brief: as §1

[11] = tested on: CP305
Method in brief: as §1

[12] = tested on: DFO2036
Method in brief: as §1

[13] = tested on: CP238
Method in brief: as §1

[14] = tested on: CP252
Method in brief: as §1

[15] = tested on: CP256
Method in brief: as §1

[16] = tested on: CP268
Method in brief: as §1

[17] = tested on: CP269
Method in brief: as §1

[18] = tested on: CP291
Method in brief: as §1

[19] = tested on: CP325
Method in brief: as §1

[20] = tested on: CP335
Method in brief: as §1

Measured: Potency
Potency is read from the fitted curve at half-maximal effect.

Nc1ccc(N)cc1
inactive: [3] | [4] | [5] | [6] | [7]
active: [1] 8.91 µM | [2] 12.6 µM

CC(Cc1ccccc1)NCc1ccccc1Cl (centres undefined)
active: [9] 11.2 µM
inactive: [2] | [8] | [4] | [5] | [10] | [11] | [6] | [7] | [12]

ClC1=C(Cl)C2(Cl)C(CBr)CC1(Cl)C2(Cl)Cl (centres undefined)
not listed: [3] | [20]
inactive: all other assays above

O=C(CCCN1CCC(n2c(=O)[nH]c3ccccc32)CC1)c1ccc(F)cc1
active: [13] 3.55 µM | [1] 3.55 µM | [2] 2.82 µM | [15] 3.55 µM | [3] 1.58 µM | [9] 1.12 µM | [16] 3.61 µM | [17] 1.81 µM | [5] 2 µM | [18] 6.42 µM | [11] 5.1 µM | [19] 5.1 µM | [20] 1.44 µM | [12] 1.58 µM
inactive: [8]

CN1C[C@@H](NS(=O)(=O)N(C)C)C[C@@H]2c3cccc4c3c(cn4C)C[C@H]21
not listed: [3] | [4] | [5] | [7] | [10] | [15] | [17] | [20]
inactive: all other assays above

C#C[C@]1(O)CC[C@H]2[C@@H]3CCC4=CC(=O)CCC4=C3C=C[C@@]21CC
active: [1] 3.55 µM
inactive: [6]

OC(O)C(Cl)(Cl)Cl
not listed: [4] | [9] | [10]
inactive: all other assays above

C=CCOC(Cn1ccnc1)c1ccc(Cl)cc1Cl (centres undefined)
active: [2] 10 µM | [3] 10 µM | [16] 15.1 µM | [17] 15.1 µM | [5] 11.2 µM | [18] 12 µM | [10] 6.75 µM | [6] 16.9 µM | [19] 15.1 µM | [12] 12.6 µM
inactive: [15] | [8]

CN1C(=O)[C@@H](NC(=O)c2cc3ccccc3[nH]2)N=C(c2ccccc2)c2ccccc21
inactive: [1] | [8]

COCC(=O)N(c1c(C)cccc1C)C(C)C(=O)OC (centres undefined)
not listed: [1] | [2] | [9] | [12] | [13] | [14]
inactive: all other assays above

COc1ccc(CN2CCNCC2)c(OC)c1OC
active: [18] 5.1 µM
not listed: [4] | [6] | [7] | [10] | [11] | [16] | [17] | [19]
inactive: all other assays above

Oc1c(Br)cc(Br)cc1Br
not listed: [10]
inactive: all other assays above

CN1C(=O)CN=C(c2ccccc2)c2cc([N+](=O)[O-])ccc21
not listed: [19] | [20]
inactive: all other assays above

CNC(=O)Oc1cccc2ccccc12
not listed: [6] | [10]
inactive: all other assays above

C[N+]1(CCC(C(N)=O)(c2ccccc2)c2ccccc2)CCCCC1
not listed: [19]
inactive: all other assays above

C[N+](C)(C)CCOC(=O)C(O)(c1ccccc1)c1ccccc1
not listed: [4]
inactive: all other assays above

Cc1c(Cl)c(=O)oc2cc(OP(=O)(OCCCl)OCCCl)ccc12
active: [13] 8.91 µM | [2] 8.91 µM | [14] 8.91 µM | [15] 10 µM | [8] 7.57 µM | [9] 7.94 µM | [16] 12 µM | [17] 12 µM | [5] 11.2 µM | [18] 7.57 µM | [10] 12 µM | [11] 6.75 µM | [19] 13.5 µM | [7] 12 µM | [12] 10 µM
